# Results from PubChem BioAssay.
# Values joined by “and” are separate entries in the source; they are usually repeats but may differ in a detail not shown here. Identical values can stand only once. Inconclusive results are not listed. For part of these data: Measured potencies and affinities stand elsewhere. Active and inactive are the calls of the source. Unless noted, no stated cut-off is given here; in the data, active means inhibition above about 80%; inactive means the rest. Where a SMILES comes first, the peptide text is derived from it. [ ]: non-standard residue; d: D form. The star is where a group is joined. Sta = CC(C)C[C@H](N)[C@@H](O)CC(=O)O; Isovaleryl = CC(C)CC(=O)*
# What was measured:
# [1] = LFS_MB_1R medulloblastoma cell growth inhibition, synergistic combos for chromothripsis tumors, cisplatin or BGB combos (AID 1671452); conditions: LFS_MB_1R medulloblastoma cells, stronger effect = higher value;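 further: cells exposed for 96 hours before readout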
# [2] = CRL2098 osteosarcoma cell growth inhibition, synergistic combos for chromothripsis tumors, BGB or cisplatin IC20 combos (AID 1671454); conditions: CRL2098 osteosarcoma cells, drug combinations, stronger effect = higher value;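 further: cells exposed for 96 h before readout; 0% = vehicle DMSO and 100% = killing by high DMSO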
# [3] = HD-MB03 medulloblastoma cell growth inhibition, synergistic combos for chromothripsis tumors, BGB or cisplatin IC20 combos (AID 1671455; in the data active means inhibition above about 83%;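 further: 0% = vehicle DMSO and 100% = high DMSO as cytotoxic control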); conditions: HD-MB03 medulloblastoma cells, stronger effect = higher value
# [4] = UWB1.289 ovarian carcinoma cell growth inhibition, synergistic combos for chromothripsis tumors, BGB or cisplatin combos (AID 1671456); conditions: UWB1.289 ovarian carcinoma cells, stronger effect = higher value;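 further: cells exposed to compound for four days; 0% = vehicle DMSO and 100% = killing by high DMSO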
# [5] = LFS_MB_2R medulloblastoma cell growth inhibition, synergistic combos for chromothripsis tumors, cisplatin combos (AID 1671457); conditions: LFS_MB_2R medulloblastoma cells, stronger effect = higher value;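 further: cells exposed to compound for four days before readout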
# [6] = UWB1.289_BRCA1 ovarian cancer growth, cell-based, BGB or cisplatin combinations (AID 1671459); conditions: UWB1.289 BRCA1 ovarian carcinoma, drug combinations, stronger effect = higher value
# [7] = human astrocyte viability loss, single and combined drugs, cytotoxicity control for chromothriptic childhood tumor combination screen, cell-based, BGB or cisplatin IC20 combos (AID 1671460); conditions: Human astrocytes, drug combinations, stronger effect = higher value;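 further: cells exposed to compounds for 96 hours before viability readout; 0% = vehicle and 100% = killing control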
# [8] = polyglutamine-triggered caspase-3 activation inhibitors, cell-based (AID 1583); conditions: polyglutamine-induced caspase-3 activation, cell assay; stronger effect = higher value;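 tested at 10 µM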
# [9] = suppressors of polyQ aggregation in yeast, 75Q-TubU reporter (AID 1593); conditions: Yeast 75Q polyglutamine aggregation reporter
# [10] = rescue of polyQ-huntingtin neuronal dysfunction in worms, whole organism, C. elegans mechanosensory neurons, N-terminal huntingtin (AID 1599); conditions: touch response, stronger effect = higher value
# [11] = inhibitors of mitochondrial cytochrome c release, biochemical, purified mitochondria (AID 1603); conditions: stronger effect = lower value;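 further: mouse liver mitochondria challenged with calcium chloride; signal normalized to the plate average as 100%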
# [12] = inhibitors of polyQ protein aggregation (AID 1604); conditions: polyglutamine-induced protein aggregation inhibition assay; stronger effect = higher value; tested at 2.5 µM
# [13] = enhancers of glutamate uptake in motor neurons, MN-1 cell line (AID 1612); conditions: MN-1 motor neuron cells, stronger effect = higher value;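 further: tested at 1 µM final; 0% = mean of DMSO vehicle wells on each plate; positive means more glutamate uptake than control and negative means less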
# [14] = suppressors of polyglutamine aggregation in yeast, 75Q-TubH (AID 1616); conditions: S. cerevisiae 75Q-TubH polyglutamine aggregation suppression; stronger effect = higher value
# [15] = reducers of polyQ inclusions in PC12 cells, cell-based, NGF-treated PC12, GFPQ80 (AID 1614); conditions: PC12 NGF-treated GFP-polyQ80 inclusion reduction;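 further: lower means fewer inclusions and 0 means no inclusions at all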
# [16] = inhibitors of Cryptococcus chitosan production, flow cytometry, Cibacron Brilliant Red staining (AID 1347148; call rule not given here;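 further: compound exposure lasted three days at 37 degrees C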); conditions: Cryptococcus neoformans chitosan, stronger effect = lower value; at 10 µM unless noted
# [17] = target: ATP-dependent translocase ABCB1 (Homo sapiens) (UniProt P08183); assay: MDR1 (ABCB1) efflux transporter inhibition, cell-based (AID 377; in the data active means fluorescence slope change above about 50%); conditions: MDR1-expressing cells, fluorescent substrate accumulation slope; stronger effect = higher value; concentration not given here
# [18] = Cy5 fluorescence interference with SSB-bound oligo, artefact control for HCV NS3 helicase inhibitor project, biochemical, NIH Clinical Collection, E. coli SSB (AID 743268; call rule not given here)
# [19] = system: Hepatitis C virus NS3 helicase; assay: HCV NS3 helicase inhibitors, primary screen, biochemical, fluorescence polarization, NIH Clinical Collection (AID 743270; call rule not given here); conditions: NS3 helicase binding to Cy5-dT15 DNA, stronger effect = higher value, concentration not given here
# [20] = target: Single-stranded DNA-binding protein (Escherichia coli (strain K12)) (UniProt P0AGE0); assay: E. coli SSB displacement from DNA, counter-screen for HCV NS3 helicase inhibitor project, biochemical, fluorescence polarization, NIH Clinical Collection (AID 743271; in the data active means inhibition above about 28%); conditions: stronger effect = higher value, concentration not given here
# [21] = measured here: combination with BGB IC40, at 0.05 µM
# [22] = measured here: combination with cisplatin, at 0.5 µM
# [23] = measured here: combination with cisplatin, at 5 µM
# [24] = measured here: combination with BGB at IC20, at 0.5 µM
# [25] = measured here: combination with cisplatin at IC20, at 0.5 µM
# [26] = measured here: combo with BGB at IC20, at 0.5 µM
# [27] = measured here: combo with cisplatin at IC20, at 0.5 µM
# [28] = measured here: inhibition with BGB combination, at 0.05 µM
# [29] = measured here: inhibition with cisplatin combination, at 0.05 µM
# [30] = BGB combination, concentration series, at 5 µM
# [31] = cisplatin combination, concentration series, at 5 µM
# [32] = measured here: combo with BGB IC20, at 0.5 µM
# [33] = measured here: combo with cisplatin IC20, at 0.5 µM
# Sequence of ATP-dependent translocase ABCB1 (Homo sapiens) (P08183 whole entry, looked up): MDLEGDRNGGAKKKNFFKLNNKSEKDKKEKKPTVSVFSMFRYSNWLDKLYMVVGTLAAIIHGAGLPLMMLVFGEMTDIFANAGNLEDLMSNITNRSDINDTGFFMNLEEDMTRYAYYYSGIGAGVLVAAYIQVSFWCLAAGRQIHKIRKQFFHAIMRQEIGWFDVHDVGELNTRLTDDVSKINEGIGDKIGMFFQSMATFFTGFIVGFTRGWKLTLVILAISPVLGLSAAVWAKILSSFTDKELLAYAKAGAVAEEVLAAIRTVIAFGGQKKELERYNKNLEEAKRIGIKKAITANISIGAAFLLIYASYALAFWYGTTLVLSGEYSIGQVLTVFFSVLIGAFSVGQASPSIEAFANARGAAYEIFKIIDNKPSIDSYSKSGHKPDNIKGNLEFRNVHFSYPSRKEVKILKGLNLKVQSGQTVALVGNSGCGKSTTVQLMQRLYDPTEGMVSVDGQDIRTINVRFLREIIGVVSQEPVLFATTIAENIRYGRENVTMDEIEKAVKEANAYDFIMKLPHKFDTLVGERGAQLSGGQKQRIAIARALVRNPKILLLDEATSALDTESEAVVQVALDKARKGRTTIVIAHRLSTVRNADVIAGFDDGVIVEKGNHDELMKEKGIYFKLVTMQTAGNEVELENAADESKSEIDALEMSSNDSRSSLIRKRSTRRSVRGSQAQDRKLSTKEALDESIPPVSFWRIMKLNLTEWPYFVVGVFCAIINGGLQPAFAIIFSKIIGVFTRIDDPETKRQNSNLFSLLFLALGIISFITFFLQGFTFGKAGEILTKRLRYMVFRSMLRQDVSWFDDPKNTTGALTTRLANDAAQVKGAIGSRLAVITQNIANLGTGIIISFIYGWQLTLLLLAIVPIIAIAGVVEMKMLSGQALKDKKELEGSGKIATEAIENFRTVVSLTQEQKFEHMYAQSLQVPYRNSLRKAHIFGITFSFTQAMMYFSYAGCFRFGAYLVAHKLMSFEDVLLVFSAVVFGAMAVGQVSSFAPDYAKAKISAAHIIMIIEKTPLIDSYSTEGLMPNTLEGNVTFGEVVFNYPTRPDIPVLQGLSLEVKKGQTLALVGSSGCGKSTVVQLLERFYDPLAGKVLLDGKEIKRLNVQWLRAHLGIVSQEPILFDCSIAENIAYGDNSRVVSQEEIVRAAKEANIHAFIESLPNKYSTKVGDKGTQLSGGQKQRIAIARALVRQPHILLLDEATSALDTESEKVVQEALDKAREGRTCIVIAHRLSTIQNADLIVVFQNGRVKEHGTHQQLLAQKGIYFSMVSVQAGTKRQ
structure (smiles),measurement,setting,value
Nc1ncn([C@H]2C[C@H](O)[C@@H](CO)O2)c(=O)n1,inhibition,[1]; at 0.5 µM,-7.33% (inactive)
same,inhibition,[1]; [21],-12.1%
same,inhibition,[1]; [22],-1.56%
same,inhibition,[1]; [23],-10.1%
same,inhibition,[2]; at 0.5 µM,-25.9% (inactive)
same,inhibition,[2]; [24],-12.6%
same,inhibition,[2]; [25],-67.9%
same,inhibition,[3]; at 0.5 µM,30.9% (inactive)
same,inhibition,[3]; [26],47.3%
same,inhibition,[3]; [27],31.6%
same,inhibition,[4]; at 0.5 µM,16.5% (inactive)
same,inhibition,[4]; [28],5.24%
same,inhibition,[4]; [29],-1.44%
same,inhibition,[5]; at 0.5 µM,-4.56% (inactive)
same,inhibition,[5]; [22],-4.46%
same,inhibition,[5]; [23],0.176%
same,inhibition,[6]; [30],32.1%
same,inhibition,[6]; at 0.5 µM,25% (inactive)
same,inhibition,[6]; [31],40.5%
same,inhibition,[7]; at 0.5 µM,26.9% (inactive)
same,inhibition,[7]; [32],27.2%
same,inhibition,[7]; [33],20.4%
CCN(CC)CCOc1ccc2c(c1)C(=O)c1cc(OCCN(CC)CC)ccc1-2,inhibition,[8],-90.6%
same,score,[9],1.3
same,rescue above control,[10],-4.59
same,cytochrome c release ratio,[11],0.81
same,inhibition of aggregation,[12],63.2%
same,glutamate uptake change,[13],22.5%
same,aggregation suppression score,[14],1.61
O=C(O)CN(CC(=O)O)Cc1cc2c(-c3ccccc3C(=O)O)c3cc(CN(CC(=O)O)CC(=O)O)c(=O)cc-3oc2cc1O,inhibition,[8],-215%
same,score,[9],1.05
same,rescue above control,[10],-5.14
same,cytochrome c release ratio,[11],0.86
same,inhibition of aggregation,[12],0%
same,glutamate uptake change,[13],13.5%
same,inclusion score,[15],0
same,aggregation suppression score,[14],0.687
CC(C)=CCC/C(C)=C/CO,inhibition,[8],23.2%
same,score,[9],1.12
same,rescue above control,[10],3.94
same,cytochrome c release ratio,[11],1.17
same,inhibition of aggregation,[12],60.6%
same,glutamate uptake change,[13],5.29%
same,inclusion score,[15],2
same,aggregation suppression score,[14],1.02
Nc1nc(Cl)nc2c1ncn2[C@@H]1O[C@H](CO)[C@@H](O)[C@@H]1F,inhibition,[1]; at 0.5 µM,-12.4% (inactive) and -0.15% (inactive)
same,inhibition,[1]; [21],-16.1% and -38.3%
same,inhibition,[1]; [22],76.7% and 60.5%
same,inhibition,[1]; [23],89.1% and 86.1%
same,inhibition,[2]; at 0.5 µM,79.4% (inactive) and 75.9% (inactive)
same,inhibition,[2]; [24],67.5% and 66%
same,inhibition,[2]; [25],88.5% and 80.9%
same,inhibition,[3]; at 0.5 µM,92.5% (active) and 92.1% (active)
same,inhibition,[3]; [26],86.9% and 84.3%
same,inhibition,[3]; [27],96.9% and 97.4%
same,inhibition,[4]; at 0.5 µM,42.4% (inactive) and 38.2% (inactive)
same,inhibition,[4]; [28],-20.1% and -11.3%
same,inhibition,[4]; [29],-17.8% and -24.8%
same,inhibition,[5]; at 0.5 µM,9.11% (inactive) and 33.6% (inactive)
same,inhibition,[5]; [22],55% and 57.2%
same,inhibition,[5]; [23],80.6% and 87.7%
same,inhibition,[6]; [30],76.8% and 56.9%
same,inhibition,[6]; at 0.5 µM,50.9% (inactive) and 49.8% (inactive)
same,inhibition,[6]; [31],99% and 94.5%
same,inhibition,[7]; at 0.5 µM,68.3% (inactive) and 72.7% (inactive)
same,inhibition,[7]; [32],68.2% and 76%
same,inhibition,[7]; [33],58.4% and 59.2%
CC1=C(/C=C/C(C)=C/C=C/C(C)=C/C(=O)Nc2ccc(O)cc2)C(C)(C)CCC1,fold fluorescence,[16],6.05 (inactive)
CN(C)CCCOc1nn(Cc2ccccc2)c2ccccc12,fluorescence slope change,[17],153% (active)
CC(=O)NC(Cc1ccccc1)C(=O)O (configuration not stated),inhibition,[8],6.15%
same,score,[9],1.35
same,rescue above control,[10],4.38
same,cytochrome c release ratio,[11],0.42
same,inhibition of aggregation,[12],85.9%
same,glutamate uptake change,[13],12.1%
same,inclusion score,[15],2
same,aggregation suppression score,[14],1.23
CC[C@@H](CO)NCCN[C@@H](CC)CO,inhibition,[8],-11.7%
same,score,[9],1.09
same,rescue above control,[10],2.87
same,cytochrome c release ratio,[11],1.07
same,inhibition of aggregation,[12],43.6%
same,glutamate uptake change,[13],-22.3%
same,inclusion score,[15],2
same,aggregation suppression score,[14],1.18
CC(=O)OCC(=O)[C@@]1(O)CCC2C3CCC4=CC(=O)CC[C@]4(C)C3[C@@H](O)C[C@@]21C (some centres not stated),inhibition,[8],6.86%
same,score,[9],1.36
same,rescue above control,[10],-8.68
same,cytochrome c release ratio,[11],1.12
same,inhibition of aggregation,[12],66.2%
same,glutamate uptake change,[13],16.2%
same,inclusion score,[15],2
same,aggregation suppression score,[14],0.966
COc1cc(N)c(Cl)cc1C(=O)NC1CCN(CCCOc2ccc(F)cc2)CC1OC (configuration not stated),fluorescence slope change,[17],62% (active)
CC#C[C@]1(O)CC[C@H]2[C@@H]3CCC4=CC(=O)CCC4=C3[C@@H](c3ccc(N(C)C)cc3)C[C@@]21C,fluorescence slope change,[17],142% (active)
same,fluorescence ratio,[18],0.97 (inactive)
same,inhibition,[19],2.4% (inactive)
same,inhibition,[20],-1.18% (inactive)
FC(F)(F)c1ccccc1-n1ccnc1,fold fluorescence,[16],8.97 [at 235.7 µM] (inactive)
CN(C)C/C=C(/c1ccc(Br)cc1)c1cccnc1,fluorescence slope change,[17],159% (active)
C[C@@H](CN1CC(=O)NC(=O)C1)N1CC(=O)NC(=O)C1,inhibition,[1]; at 0.5 µM,-13.2% (inactive)
same,inhibition,[1]; [21],-25.5%
same,inhibition,[1]; [22],-32.2%
same,inhibition,[1]; [23],-35.9%
same,inhibition,[2]; at 0.5 µM,-49.6% (inactive)
same,inhibition,[2]; [24],-22.2%
same,inhibition,[2]; [25],-110%
same,inhibition,[3]; at 0.5 µM,-16.4% (inactive)
same,inhibition,[3]; [26],-23.7%
same,inhibition,[3]; [27],-12.8%
same,inhibition,[4]; at 0.5 µM,-10.9% (inactive)
same,inhibition,[4]; [28],-2.15%
same,inhibition,[4]; [29],-21.4%
same,inhibition,[5]; at 0.5 µM,-10.5% (inactive)
same,inhibition,[5]; [22],-11.4%
same,inhibition,[5]; [23],-5.98%
same,inhibition,[6]; [30],-10.8%
same,inhibition,[6]; at 0.5 µM,-7.98% (inactive)
same,inhibition,[6]; [31],-4.24%
same,inhibition,[7]; at 0.5 µM,0.89% (inactive)
same,inhibition,[7]; [32],-5.32%
same,inhibition,[7]; [33],12.3%
CC(C)CC(=O)N[C@H](C(=O)N[C@H](C(=O)N[C@@H](CC(C)C)[C@@H](O)CC(=O)N[C@@H](C)C(=O)N[C@@H](CC(C)C)[C@@H](O)CC(=O)O)C(C)C)C(C)C (Isovaleryl-VV[Sta]A[Sta]-OH),fold fluorescence,[16],4.93 [at 72.9 µM] (inactive)
NS(=O)(=O)c1cc(Cl)c(Cl)c(S(N)(=O)=O)c1,fluorescence slope change,[17],82.9% (active)
CCCCCOC(=O)Nc1nc(=O)n([C@@H]2O[C@H](C)[C@@H](O)[C@H]2O)cc1F,inhibition,[1]; at 0.5 µM,-36.3% (inactive) and -17.9% (inactive)
same,inhibition,[1]; [21],-77.2% and -11.6%
same,inhibition,[1]; [22],-36.7% and -43%
same,inhibition,[1]; [23],-42.5% and -67.7%
same,inhibition,[2]; at 0.5 µM,-110% (inactive) and -37.4% (inactive)
same,inhibition,[2]; [24],-124% and -32.3%
same,inhibition,[2]; [25],-103% and -72.6%
same,inhibition,[3]; at 0.5 µM,-17.2% (inactive) and -2.76% (inactive)
same,inhibition,[3]; [26],-8.55% and -7.81%
same,inhibition,[3]; [27],-34.6% and 2.4%
same,inhibition,[4]; at 0.5 µM,-11.5% (inactive) and 9.77% (inactive)
same,inhibition,[4]; [28],-37.1% and -7.89%
same,inhibition,[4]; [29],-5.98% and 11.7%
same,inhibition,[5]; at 0.5 µM,-21.1% (inactive) and -14.8% (inactive)
same,inhibition,[5]; [22],-19.7% and -16.3%
same,inhibition,[5]; [23],-95.1% and -10.2%
same,inhibition,[6]; [30],-26.2% and 5.45%
same,inhibition,[6]; at 0.5 µM,-11.8% (inactive) and 4.86% (inactive)
same,inhibition,[6]; [31],-6.41% and 4.95%
same,inhibition,[7]; at 0.5 µM,-8.94% (inactive) and 6.03% (inactive)
same,inhibition,[7]; [32],-11% and -1.61%
same,inhibition,[7]; [33],-23.1% and 9.49%
CCCCCCCCCCCCCCCC(=O)NCCO,fold fluorescence,[16],4.46 (inactive)
